# Assay outcomes deposited in PubChem by National Center for Advancing Translational Sciences (NCATS).
# D3 ag: agonists of human D3 dopamine receptor; D3R DiscoveRx beta-arrestin cells, luminescence, 90 min; 0.58% of 410,000 active; P35462; max activation, %; in the data active means max activation above about 30%; further: 0% is about no effect
#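 Agonist-mode cell screen: cells plated at 1500/well and incubated overnight at 37 °C, then exposed to library compounds for 90 min at 37 °C. Detection reagent was added for 30–60 min at room temperature, and luminescence was read.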
# DRD3 antagonist: antagonists of human D3 dopamine receptor | D3R cells, DiscoveRx beta-arrestin luminescence, antagonist mode; active compounds read low | max response, negative = inhibition, % | 2.5% of 360,000 active | AID 652054; in the data active means max response below about -50%; inconclusive means no clear call, values can overlap the other calls; further: on the % scale 0 is the no-effect control and ±100 the full control effect
#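 Cells plated overnight at 1500 cells/well, then exposed to library compounds with dopamine controls for 90 minutes at 37 degrees C. DiscoveRx reagent added for 30–60 minutes at room temperature; luminescence read, quantitative HTS format.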
# TRPML1 ag: human mucolipin-1 channel agonism; Q9GZU1; TRPML1-expressing cells, Ca2+ dye fluorescence, FDSS; activation, % (concentration not given with the values); 0.12% of 410,000 active; in the data active means activation above about 50%; inconclusive means mostly about 30% to 49%; further: 0% is about no effect
# Target sequence (Q9GZU1 whole entry, looked up): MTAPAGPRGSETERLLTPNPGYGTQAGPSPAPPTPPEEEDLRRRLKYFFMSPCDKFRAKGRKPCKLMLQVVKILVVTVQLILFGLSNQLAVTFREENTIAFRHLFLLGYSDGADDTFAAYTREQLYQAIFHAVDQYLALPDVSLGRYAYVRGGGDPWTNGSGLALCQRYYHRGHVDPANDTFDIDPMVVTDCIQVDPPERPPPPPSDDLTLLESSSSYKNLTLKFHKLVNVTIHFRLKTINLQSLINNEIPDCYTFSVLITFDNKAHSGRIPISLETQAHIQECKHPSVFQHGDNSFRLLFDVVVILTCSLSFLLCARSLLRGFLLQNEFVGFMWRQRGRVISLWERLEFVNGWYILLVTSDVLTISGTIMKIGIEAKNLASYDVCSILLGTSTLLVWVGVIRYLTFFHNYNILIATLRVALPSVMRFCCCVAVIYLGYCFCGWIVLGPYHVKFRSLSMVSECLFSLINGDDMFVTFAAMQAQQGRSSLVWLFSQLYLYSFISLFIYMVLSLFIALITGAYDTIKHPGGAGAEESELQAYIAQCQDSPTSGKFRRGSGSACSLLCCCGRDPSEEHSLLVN
#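 Agonist activity was taken from a 110 s kinetic Ca2+ dye read on the FDSS after pinning compounds onto TRPML1-DL cells. The cells were seeded at 1,500/well with Tet inducer, incubated about 16 h, then dye-loaded at room temperature.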
# TRPML1 blocker: blocks the human TRPML1 channel. Q9GZU1. TRPML1-inducible cells, Ca2+ dye fluorescence, FDSS; active compounds read low; inhibition of EC80 agonist-evoked calcium signal. activity change, negative = inhibition, % (no concentration beside the values). 0.02% of 390,000 active; in the data active means activity change below about -50%; inconclusive means between about -30% and that limit;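 further: stimulus is agonist 54-4 at its EC80 concentration; on the % scale 0 is the no-effect control and ±100 the full control effect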
#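 Calcium fluorescence in TRPML1-DL cells induced overnight with Tet: a 110 s read after compound pin addition, then a 110 s antagonist read after challenge with 54-4 at 4 uM final (EC80).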
# * hit, by the source's call; ? = inconclusive; · = no result shown. Most compounds without a hit are left out; they make up all but 2.9% or so of the library.
SMILES,D3 ag,DRD3 antagonist,TRPML1 ag,TRPML1 blocker
CCN(CC)CCN(Cc1cc2ccc(C)cc2[nH]c1=O)C(=S)Nc1ccccc1C(=O)OC,-19,-84*,1,7
COc1ccc(CCN(C)CC(O)COc2c(C)ccc(C)c2C)cc1OC (stereo not given),-12,-22,·,·
Cc1cccc(Cn2c(CN3CCC(C(=O)NCCc4ccccc4)CC3)cc3ccccc32)c1,-17,·,3,-16
Cc1cc(Cl)ccc1OCC(=O)N1CCC(c2nc3ccccc3o2)CC1,9,·,3,10
C=C1C=C(C(F)F)n2ncc(C(=O)NCc3ccc(OC)cc3)c2N1,·,·,-1,·
Cc1ccc(C)c(N2C(=O)N(C)c3ccccc3S2(=O)=O)c1,-10,·,-1,-8
O=C(CN1CCN(S(=O)(=O)c2ccccc2)CC1)Nc1ccc2c(c1)CCC2,-25,-53*,0,-8
COc1ccc(CNC(=O)c2cc3c(=O)oc4ccc(C)cc4c3s2)c(OC)c1,6,·,-1,1
CCc1ccc(-n2nc(CO)c(C(=O)NC(C)c3ccc(Cl)cc3)n2)cc1 (stereo not given),3,·,5,18
CC[C@@H](C(=O)[C@@H](C)[C@@H](O)[C@H](C)CCc1ccc(C)c(O)c1C(=O)O)[C@H]1O[C@](CC)([C@H]2CC[C@](O)(CC)[C@H](C)O2)C[C@@H]1C,208*,275,?,17
O=C(NCCCNC1CCCCC1)c1ccc(/C=N/O)nc1,-24,-60*,0,5
CCCCn1c(N)c(N(C)C(=O)CCCn2c(=O)oc3ccccc32)c(=O)[nH]c1=O,-5,0,0,7
COc1ccc(C(=O)NCC(=O)NCC2COc3ccccc3O2)cc1 (stereo not given),0,-52*,-1,14
Cc1cc(-n2cccn2)ccc1CN1CCN(C2CCCC2)C(CCO)C1 (stereo not given),-22,-70*,-1,-4
CN(CC(=O)Nc1ccccc1Cl)C(=O)COC(=O)c1nc(Cl)c(Cl)c(Cl)c1Cl,-6,-67*,0,4
c1ccc(-c2csc(CN3CCCCC3)n2)cc1,-17,-50*,-1,15
Cc1noc(C)c1C(=O)NCCCc1ccccc1,-6,-25,1,3
O=C(Oc1ccc(Cl)c2cccnc12)c1cccnc1,-7,-70*,0,9
CNc1cncc(-c2cc(C)c(O)c(C)c2)n1,76*,-3,-1,·
Cc1cc(C)c(NC(=O)COC(=O)Cn2nc(-c3ccccc3)oc2=O)c(C)c1,-6,-55*,2,5
O=c1cc(N2CCCCC2)c(-c2ccccc2)nn1Cc1c(Cl)cccc1Cl,-4,-69*,20,-10
CCOC(=O)c1c(S(=O)(=O)N2CCCC(C(=O)NCc3ccccc3OC)C2)c(C)n(C)c1C (stereo not given),-14,·,-1,-14
CN1CCN(CCOc2cccc(Cl)c2)CC1,1,?,0,-12
CCN(CC)S(=O)(=O)c1cc([N+](=O)[O-])ccc1NNC(=O)Nc1ccc(F)cc1,-1,-72*,0,15
O=C(NCc1nc2ccccc2[nH]1)C1=C[C@@H](C2CCCCC2)C[C@@H](OCc2ccc(CO)cc2)O1,11,79,-1,3
SMILES,D3 ag,DRD3 antagonist,TRPML1 ag,TRPML1 blocker
CC(CN1CCN(Cc2ccccc2)CC1)c1ccccc1 (stereo not given),-4,0,0,19
Clc1cccc(OCCN2CCCC2)c1,-11,-73*,1,-3
COc1ccccc1OC(C)C(=O)Nc1c(C(=O)c2ccc(Cl)cc2)oc2ccccc12 (stereo not given),3,·,0,-7
O=C1C(Nc2ccccc2)=C(N2CCCCC2)C(=O)c2ccccc21,-3,-60*,0,-4
CCNc1nc(NCc2ccco2)c2ccccc2n1,·,·,72*,·
O=C(CCCN1C(=O)/C(=C\c2cccs2)SC1=S)Nc1cc([N+](=O)[O-])ccc1O,-19,-90*,1,14
CCOC(=O)c1c(/N=C/c2cccc([N+](=O)[O-])c2O)sc(C)c1C,-12,-102*,2,-5
CCOc1cccc(NC(=O)C2CC(=O)N(C)C2)c1 (stereo not given),14,-77*,0,17
CCc1nonc1NC(=O)c1oc2c(C)c(C)ccc2c1C,7,-52*,2,43
O=C(C1CC(c2ccc(F)cc2)=NO1)N1CCc2ccccc2C1 (stereo not given),3,-20,0,50
C=CCN1CCN(C(=O)c2oc3ccccc3c2C)CC1,-11,-61*,0,0
COc1ccc(CN2CCN(c3ccc(F)cc3)CC2)c(OC)c1OC,-16,-26,1,8
COc1cccc(CNC(=O)C2Cc3cc(S(=O)(=O)N4CCCCCC4)ccc3N2C(C)=O)c1 (stereo not given),0,·,-1,-13
NC1=NC2(CCN(Cc3ccccc3)CC2)n2c(nc3ccccc32)N1,-9,-75*,-1,7
COC(=O)c1ccc(NC(=O)c2nc(SCc3ccccc3F)ncc2Cl)cc1,·,·,0,·
COc1ccc(CCNC(=O)CCN2C(=O)COc3ccc(C)cc32)cc1OC,-3,-65*,0,-2
CC(=O)Nc1sc2c(c1-c1nc3ccccc3s1)CCN(C(C)C)C2,-10,-116*,10,19
O=C(CN1CCN(Cc2ccccc2)CC1)c1ccc(Br)cc1,-35,-62*,3,12
N#Cc1cc2c(nc1SCc1ccc(Cl)cc1)CCCC2,1,-64*,2,25
OC(CCCN1CCCCC1)(c1ccccc1)c1ccccc1,-98,-101*,0,0
CC1(C)CC(=O)C(C=Nc2ccccc2C(=O)O)=C(O)C1,1,19,-1,24
Cc1ccc(CNC(=O)CSc2c3c(nc4ccc(Cl)cc24)CCCC3)cc1,27,·,1,0
Nc1ncnc2c1ncn2[C@@H]1O[C@H](CNC(=O)[C@@H](N)CO)[C@@H](O)[C@H]1O,5,-13,-1,-2
COc1ccc(Oc2ccc3c(C(F)(F)F)cc(C(F)(F)F)nc3n2)cc1,-10,-21,0,7
CCN1CCN(c2cc(C)c3cc(NC(=O)/C=C/c4cccc(Cl)c4)ccc3n2)CC1,-13,·,0,6
N#Cc1cc(Cl)c(N2CCOCC2)cc1C#N,0,18,4,1
OC[C@@H](O)C(O)[C@H](O)CO,-11,·,·,·
CSc1ccc(C(=S)N2CCN(Cc3ccccc3)CC2)cc1,-3,?,2,-19
NC(=O)N[C@@H](CCC(=O)O)C(=O)O,-7,·,·,·
COc1ccc(OC)c(CN2CCCC(C(=O)N3CCCCC3)C2)c1 (stereo not given),-30,-77*,1,7
